DT40 TDP1 CPT – DT40-hTDP1 cell growth loss with CPT. Potency, µM (titrated, usually from 46.2 µM), hits mostly inhibitors. actives 12% (n = 420,000). chicken DT40 Tdp1-/-;hTDP1 cells + 20 nM CPT, ATP luminescence, 48 h; further: nearly all actives have a fitted effect of over 55% in size
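Cell growth measured by CellTiter-Glo luminescence after a minimum 48 h, 37 C compound exposure with 20 nM CPT in Tdp1-knockout DT40 cells stably expressing hTDP1, seeded 400/well; qHTS titration format.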
LDHA inh – LDHA (human) enzyme inhibition. AID 1347041. activity change, % (values are at about 110 or 230 µM). P00338. actives 0.15% (n = 480,000). purified LDHA, NADH/diaphorase-resazurin fluorescence; stronger effect = lower value; in the data active means activity change below about -30%; inconclusive means mostly about -25% to -30%
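Enzyme activity of human lactate dehydrogenase 5 (2 nM; 0.06 mM NADH, 0.2 mM pyruvate, 5 min, RT) is measured via a resazurin/diaphorase fluorescence readout of residual NADH.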
TDP1 cell noCPT – qHTS for Inhibitors of human tyrosyl-DNA phosphodiesterase 1 (TDP1): qHTS in cells in absence of CPT; DT40 Tdp1-/- hTDP1 cells, no CPT, ATP luminescence, 48 h; Potency, µM (highest dose often 46.2 µM), usual class: inhibitors; actives 15% (n = 420,000); AID 686978, 2013; further: nearly all actives have a fitted effect of over 55% in size
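No-CPT arm: Tdp1-/-;hTDP1 DT40 cells (400/well) plus compounds, incubated ≥48 hr at 37 °C. Readout CellTiter-Glo luminescence.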
IL-1B inflam inh – inhibitors of inflammasome signaling (IL-1 beta secretion). THP-1 LPS/ATP IL-1B secretion, AlphaLISA, 16 h; stronger effect = lower value. activity change, % at 57.5 µM. actives 4.7% (n = 360,000); in the data active means activity change below about -50%; inconclusive means mostly about -30% to -49%
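THP-1 cells pretreated 1 hr with compounds (up to 57.5 uM final), then stimulated with LPS (250 ng/mL final) plus ATP (1.25 mM final); secreted IL-1B measured by AlphaLISA after 16 hr, decreased signal indicating inhibition.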
VP16 counter – inhibits Gal4-VP16 luciferase reporter, ROR gamma counter-screen; Potency, µM (top dose mostly 53.6 µM), usual class: inhibitors; actives 3.5% (n = 310,000); AID 2546; Drosophila S2 Gal4-VP16 UAS-luciferase, luminescence, 20 h;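 further: Gal4-VP16 expression switched on by copper sulfate through the metallothionein promoter; nearly all actives have a fitted effect of over 50% in size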
RORgamma inh – inhibitors of mouse ROR gamma transcriptional activity; Potency, µM (series often up to 53.6 µM), usual class: inhibitors; Drosophila S2 Gal4-RORgamma UAS-luciferase reporter, 20 h; P51450; actives 5.4% (n = 310,000); further: nearly all actives have a fitted effect of over 60% in size
Target sequence (P51450 whole entry, looked up, the tested form may be a part): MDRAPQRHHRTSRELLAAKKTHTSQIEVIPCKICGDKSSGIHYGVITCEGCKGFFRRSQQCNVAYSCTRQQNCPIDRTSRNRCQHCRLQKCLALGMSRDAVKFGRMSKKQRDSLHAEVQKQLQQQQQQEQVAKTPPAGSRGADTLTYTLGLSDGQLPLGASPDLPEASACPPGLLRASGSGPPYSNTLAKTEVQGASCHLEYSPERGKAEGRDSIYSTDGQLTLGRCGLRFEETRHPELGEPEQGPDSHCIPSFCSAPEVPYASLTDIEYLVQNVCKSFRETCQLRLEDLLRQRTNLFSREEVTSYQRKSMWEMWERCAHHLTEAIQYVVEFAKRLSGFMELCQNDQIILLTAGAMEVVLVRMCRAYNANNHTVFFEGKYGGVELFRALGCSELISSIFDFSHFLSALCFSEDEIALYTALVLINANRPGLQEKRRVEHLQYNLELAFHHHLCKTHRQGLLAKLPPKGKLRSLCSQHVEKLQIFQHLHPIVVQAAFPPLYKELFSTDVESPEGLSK
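Luminescence from a UAS-regulated Photinus luciferase reporter in stably transfected Drosophila Schneider cells is measured; decreased signal marks ROR gamma inhibition. Fusion expression is induced by 700 uM copper sulfate for 20 hr.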
Each line names hits and unclear results; the compound was inactive in the other large screens. Hits are enriched below; roughly 18% of the tested compounds scored in any of these assays. Unless noted, the call rests on the fitted dose curve; in most records, active means well fitted curve in the direction sought with a large enough effect; inconclusive means small, poorly fitted or top-dose-only effect, or another doubt; inactive means no such curve, though single readings can be large; an effect the other way counts as inactive or inconclusive.

Cc1cc(/C=C2\NC(=S)N(C)C2=O)ccc1N1CCCC1	DT40 TDP1 CPT inconclusive, TDP1 cell noCPT inconclusive, VP16 counter inconclusive, RORgamma inh 3.5µM
COC(=O)[C@@]1(Cc2ccccc2)[C@@H]2[C@@H](CC(=O)[C@H]2CC(=O)C(=O)N(C)C)CN1C(=O)c1ccccc1	none (no result: DT40 TDP1 CPT, LDHA inh, TDP1 cell noCPT, IL-1B inflam inh)
CN(C)C1=NC[C@H](Cc2ccccc2)N1CCCCc1ccccc1	DT40 TDP1 CPT inconclusive, TDP1 cell noCPT 21µM, IL-1B inflam inh inconclusive (no result: VP16 counter, RORgamma inh)
O=C(c1cc2ccccc2[nH]1)N1CCN(C(=O)C2CC2)CC1	none (no result: DT40 TDP1 CPT, TDP1 cell noCPT, IL-1B inflam inh, VP16 counter, RORgamma inh)
COc1ccc(/C=N/NC(=O)c2cc(-c3cccnc3)nc3ccccc23)c(OC)c1	DT40 TDP1 CPT inconclusive, TDP1 cell noCPT 4.61µM, RORgamma inh inconclusive
O=S(=O)(NCCN1CCOCC1)c1ccc(Cl)c(Cl)c1	none
CC(C)(C)C(=O)c1c(N)[nH]c(C(=O)c2ccccc2)c1-c1ccc(Br)cc1	DT40 TDP1 CPT 21µM, TDP1 cell noCPT 23µM (no result: VP16 counter, RORgamma inh)
CCC(CC)NC(=O)C(C)c1ccc2cc(OC)ccc2c1 (stereo unspecified)	none (no result: DT40 TDP1 CPT, TDP1 cell noCPT, IL-1B inflam inh, VP16 counter, RORgamma inh)
COc1ccc(NC(=O)CCSc2nc(-c3ccc(OC)cc3)cc(C(F)(F)F)n2)cc1	none (no result: IL-1B inflam inh, VP16 counter, RORgamma inh)
CC(=O)Nc1cccc(-c2ccnc3c2CC(C(=O)NCCC(F)(F)F)O3)c1 (stereo unspecified)	DT40 TDP1 CPT inconclusive, TDP1 cell noCPT 23µM (no result: VP16 counter, RORgamma inh)
O=C(NCCC1CCCCN1S(=O)(=O)c1ccccc1)C(=O)NCc1ccc(F)cc1 (stereo unspecified)	DT40 TDP1 CPT inconclusive, TDP1 cell noCPT 18µM (no result: VP16 counter, RORgamma inh)
O=C(CSc1nnc(C2COc3ccccc3O2)o1)NC1CCCCC1 (stereo unspecified)	none
O=C(Nc1ccc(S(=O)(=O)N2CCOCC2)cc1)c1ccc(CN2CCc3ccccc3C2)cc1	DT40 TDP1 CPT 1.2µM, TDP1 cell noCPT 0.92µM, IL-1B inflam inh inconclusive, VP16 counter 2.2µM, RORgamma inh 8.9µM
Cc1cc(-c2nnc(SCC(=O)Nc3nccs3)o2)no1	VP16 counter inconclusive, RORgamma inh 15.8µM
CCC(CC)C(=O)N(C)c1c(C)nc2c(OCc3ccc(C(F)(F)F)cc3)cccn12	DT40 TDP1 CPT 23µM, TDP1 cell noCPT 18µM, IL-1B inflam inh inconclusive (no result: VP16 counter, RORgamma inh)
O=C(c1cc(F)cc(F)c1)N1CCC(c2nc(-c3ccc(S(=O)(=O)N4CCCC4)cc3)no2)CC1	DT40 TDP1 CPT inconclusive, TDP1 cell noCPT inconclusive (no result: IL-1B inflam inh, VP16 counter, RORgamma inh)
c1cncc(-c2nc(NCCCN3CCOCC3)c3c4c(sc3n2)CCC4)c1	DT40 TDP1 CPT inconclusive, TDP1 cell noCPT 23µM, IL-1B inflam inh -129
CCOC(=O)c1ccc(NC(=O)C2CCCN(S(=O)(=O)c3ccc(F)cc3)C2)cc1 (stereo unspecified)	DT40 TDP1 CPT inconclusive, TDP1 cell noCPT 23µM, IL-1B inflam inh -64, RORgamma inh inconclusive
COc1cc(C2C(C#N)=C(N)N(Nc3ccccc3)C3=C2C(=O)CC(C)(C)C3)ccc1OCc1cccc(F)c1 (stereo unspecified)	DT40 TDP1 CPT inconclusive, TDP1 cell noCPT inconclusive, IL-1B inflam inh -52, RORgamma inh inconclusive
CCOC(CCn1c(SCc2ccc([N+](=O)[O-])cc2)nc2ccccc2c1=O)OCC	DT40 TDP1 CPT 15µM, TDP1 cell noCPT 13µM, IL-1B inflam inh inconclusive, VP16 counter inconclusive
CCOc1ccc(Br)cc1C1=CC(=O)C[C@H](c2ccc(OC)cc2)C1	DT40 TDP1 CPT 4.61µM, TDP1 cell noCPT 2.91µM (no result: VP16 counter, RORgamma inh)
CCn1c(C(=O)NCc2ccc(F)cc2)cc2oc3ccccc3c21	DT40 TDP1 CPT 20.6µM, TDP1 cell noCPT inconclusive (no result: IL-1B inflam inh, VP16 counter, RORgamma inh)
O=C(Nc1ccc(Cl)cc1)c1ccc(CN2CCc3ccccc3C2)cc1	DT40 TDP1 CPT inconclusive, VP16 counter inconclusive, RORgamma inh inconclusive
Cc1cccc(C)c1NC(=O)COC(=O)c1cccc2c1C(=O)c1ccccc1C2=O	DT40 TDP1 CPT 12µM, TDP1 cell noCPT 8.2µM
COC(=O)c1c(C)[nH]c(-c2ccc(F)cc2OC)c1C1C(=O)Nc2ccc(F)cc21 (stereo unspecified)	none (no result: DT40 TDP1 CPT, TDP1 cell noCPT, IL-1B inflam inh, VP16 counter, RORgamma inh)
CCN(C[C@H]1N[C@@](Cc2ccccc2)(C(=O)OC)[C@H]2C(=O)N(C)C(=O)[C@@H]12)C(=O)Nc1ccc(C(F)(F)F)cc1	DT40 TDP1 CPT 16µM, TDP1 cell noCPT inconclusive (no result: VP16 counter, RORgamma inh)
CCOc1ccccc1NC(=O)C(c1ccccc1)N1CCN(CC(=O)N2CCOCC2)CC1 (stereo unspecified)	DT40 TDP1 CPT 23.1µM (no result: VP16 counter, RORgamma inh)
CCOC(=O)C1CCN(C(=O)CCNC(=O)c2ccccc2OC)CC1	none (no result: VP16 counter, RORgamma inh)
O=[N+]([O-])c1c(NCCCO)cc(N2CCCCCC2)c2nonc12	TDP1 cell noCPT inconclusive, VP16 counter inconclusive
C=CCNc1ncnc2c1[nH]c1ccc(Cl)cc12	DT40 TDP1 CPT inconclusive, TDP1 cell noCPT 23µM, IL-1B inflam inh -122, VP16 counter inconclusive
COc1ccc(S(=O)(=O)Nc2ccc(S(=O)(=O)Nc3ccc(F)cc3)cc2)cc1C	TDP1 cell noCPT inconclusive
CCOC(=O)c1c(S(=O)(=O)N2CCCC(C(=O)Nc3ccc(F)cc3)C2)c(C)n(C)c1C (stereo unspecified)	none (no result: DT40 TDP1 CPT, TDP1 cell noCPT, IL-1B inflam inh, VP16 counter, RORgamma inh)
COC(=O)C1=CN(Cc2ccc(F)cc2)C=C(C(=O)OC)C1c1ccccc1OCc1ccccc1	none (no result: DT40 TDP1 CPT, TDP1 cell noCPT, IL-1B inflam inh, VP16 counter, RORgamma inh)
O=C(Nc1ccccc1F)Nc1c(NC2CCCC2)c2ccccc2oc1=O	none (no result: DT40 TDP1 CPT, TDP1 cell noCPT, IL-1B inflam inh, VP16 counter, RORgamma inh)
COCCn1c(C)cc(C(=O)CSc2nnc(C)s2)c1C	VP16 counter 1µM, RORgamma inh 0.71µM
COc1ccccc1-c1cc(C(F)(F)F)n2ncc(C(=O)N3CCc4ccccc4C3)c2n1	DT40 TDP1 CPT inconclusive, TDP1 cell noCPT 23µM, VP16 counter inconclusive

High-throughput results as filed in PubChem.
